PubChem BioAssay (NCATS)
Inconclusive results are not listed. Calls of active or inactive are those of the source. Unless noted, calls follow the shape of the full dose curve.

Key:
[1] = target: Glucocorticoid receptor (Homo sapiens) (UniProt P04150); assay: qHTS assay for small molecule agonists of glucocorticoid receptor signaling (AID 588532; active = well fitted curve in the direction sought with a large enough effect in the signal ratio, with a control signal flat; the % refers to the signal ratio;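 also: 100% = dexamethasone at 0.1 µM and 0% = DMSO only wells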); conditions: HeLa MMTV-bla, beta-lactamase ratio, agonist, 18 h; stronger effect = higher value; percent of dexamethasone control, DMSO zero
Method in brief: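 Quantitative HTS using CellSensor MMTV-bla HeLa cells in charcoal/dextran-treated serum; compounds tested up to 92 uM. After 18 h at 37 C, CCF4 dye reported reporter induction.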

[2] = qHTS assay for small molecule antagonists of peroxisome proliferator-activated receptor delta signaling (AID 588535; active = well fitted inhibition curve with a large enough effect in the signal ratio, with a control signal flat, not every such curve was filed as active; the % refers to the signal ratio;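 as to max response: cells co-treated with a PPAR-delta agonist as stimulator during compound exposure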); conditions: HEK293T PPARd-UAS-bla, beta-lactamase FRET ratio, 18 h; 460 nm channel
Method in brief: (§1)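 Antagonist-mode qHTS using GeneBLAzer PPAR-delta-UAS-bla HEK293T cells; compound exposure 18 hrs at 37 C over a titration. Ratiometric CCF4 fluorescence at 460/530 nm; concentration-response points fitted to the Hill equation.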

[3] = target: Peroxisome proliferator-activated receptor gamma (Homo sapiens) (UniProt P37231); assay: qHTS assay for small molecule agonists of peroxisome proliferator-activated receptor gamma signaling (AID 588536; active = well fitted curve in the direction sought with a large enough effect in the signal ratio, with a control signal flat, not every such curve was filed as active; the % refers to the signal ratio;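 also: 0% = DMSO basal wells and 100% = rosiglitazone at 2 µM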)
Method in brief: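 Cells were plated and held 6–6.5 h at 37 C, then compounds were added as a titration series. After a further 16 h, CCF4 dye was loaded for 2 h at room temperature and emission at 460/530 nm recorded.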

[4] = qHTS assay for small molecule agonists of retinoid X receptor alpha signaling (AID 588544); conditions: HEK293T RXRa-UAS-bla, beta-lactamase reporter, 18 h; 530 nm emission;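 as to activation: 0% = DMSO basal wells and 100% = reference agonist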
[5] = target: Retinoic acid receptor RXR-alpha (Homo sapiens) (UniProt P19793); assay: as above
[6] = target: Thyroid hormone receptor beta (Homo sapiens) (UniProt P10828); assay: qHTS assay for small molecule agonists of thyroid hormone receptor beta signaling (AID 588545)
Method in brief: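 HEK 293 TR-UAS-bla; agonist mode; 18 hrs, 37 C; CCF4, ex 405/em 460 and 530 nm; norm. T3 10 nM = 100%, DMSO = 0%; Hill fit → EC50, efficacy.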

[7] = qHTS assay for small molecule antagonists of retinoid X receptor alpha signaling (AID 588546; active = well fitted inhibition curve with a large enough effect in the signal ratio, with a control signal flat, not every such curve was filed as active; the % refers to the signal ratio;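 also: cells stimulated with 9-cis-retinoic acid as agonist; % is scaled to controls: 0 for no effect and ±100 for the full control effect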); conditions: HEK293T RXRa-UAS-bla, beta-lactamase ratio, antagonist mode; measured here: W530 green channel, cytotoxicity proxy
Method in brief: (§2)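 Beta-lactamase reporter inhibition, read as CCF4 fluorescence ratio (ex 405, em 460/530 nm) after 2 h at RT. HEK293T UAS-bla cells, 2500/well, were stimulated with 9-cis-RA at 500 or 100 nM final alongside test compound for 18 h at 37 C.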

[8] = target: Retinoic acid receptor RXR-alpha (Homo sapiens) (UniProt P19793); assay: as above; conditions: HEK293T RXRa-UAS-bla, beta-lactamase ratio, antagonist mode
Method in brief: as §2

[9] = target: Thyroid hormone receptor beta (Homo sapiens) (UniProt P10828); assay: qHTS assay for small molecule antagonists of thyroid hormone receptor beta signaling (AID 588547; active = well fitted inhibition curve with a large enough effect in the signal ratio, with a control signal flat, not every such curve was filed as active; the % refers to the signal ratio;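 also: cells stimulated with 0.4 nM T3 agonist during compound exposure; series mostly up to about 77 µM; % is scaled to controls: 0 for no effect and ±100 for the full control effect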); conditions: TR-UAS-bla HEK293, beta-lactamase ratio, antagonist mode, 18 h
Method in brief: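 Inhibition of T3-driven (0.4nM final) beta-lactamase reporter activity was measured over 0.59 nM to 92 uM compound after 18 h at 37 C. The cells were GripTite HEK293 TR-UAS-bla in charcoal/dextran-stripped serum, with CCF4 ratio read-out and IC50 from Hill fits.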

[10] = target: Voltage-gated inwardly rectifying potassium channel KCNH2 (Homo sapiens) (UniProt Q12809); assay: qHTS Assay for Small Molecule Inhibitors of the Human hERG Channel Activity (AID 588834; active = well fitted inhibition curve with a large enough effect;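 also: top concentration of the series differs between compounds; % is scaled to controls: 0 for no effect and ±100 for the full control effect; lower thallium flux fluorescence means stronger hERG block; nearly all actives have a fitted effect of over 50% in size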)
Method in brief: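 Thallium-flux (FluxOR) read-out on FDSS: fluorescence read 10 s before and 2 min after stimulation buffer. hERG-BacMam-transduced U2OS cells, compound exposure about 10 min. AC50 by standard Hill equation.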

[11] = qHTS assay for small molecule activators of the p53 signaling pathway (AID 651743; active = well fitted activation curve with a large enough effect in the signal ratio, not every such curve was filed as active; the % refers to the signal ratio; also: series mostly up to about 92 µM; % of control where 0% means no effect); conditions: HCT-116 p53RE-bla, beta-lactamase FRET ratio, 16 h; stronger effect = higher value
Method in brief: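 A beta-lactamase reporter under p53 response element control, stably carried by HCT-116 cells, reported pathway activation. Test compounds were applied for 16 hours at 37 C, and fluorescence was measured 2 hours after adding the B/G FRET substrate.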

[12] = qHTS assay for small molecule activators of the nuclear factor-kappa B (NF-kB) signaling pathway (AID 651749; active = well fitted activation curve with a large enough effect in the signal ratio; the % refers to the signal ratio; also: series mostly up to about 77 µM; % of control where 0% means no effect); conditions: NF-kB-bla ME-180 cells, beta-lactamase FRET ratio, 16 h; stronger effect = higher value
Method in brief: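 FRET-based beta-lactamase detection in ME-180 cells reports NF-kB response-element-driven transcription following overnight (16 hr) compound treatment.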

[13] = qHTS assay for small molecule disruptors of the mitochondrial membrane potential - 1 hr assay (AID 651754); also: % is scaled to controls: 0 for no effect and ±100 for the full control effect; nearly all actives have a fitted effect of over 35% in size
Method in brief: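 Read-out: dye fluorescence at 490 nm ex/535 nm em (monomers) and 540 nm ex/590 nm em (aggregates) in HepG2 cells. Compound exposure 1 hr at 37C, followed by 30 min dye loading.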

[14] = target: Glucocorticoid receptor (Homo sapiens) (UniProt P04150); assay: qHTS assay for small molecule antagonists of glucocorticoid receptor signaling (AID 588533; active = well fitted inhibition curve with a large enough effect in the signal ratio, with a control signal flat, not every such curve was filed as active; the % refers to the signal ratio;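 also: cells stimulated with 2 nM dexamethasone as agonist; % is scaled to controls: 0 for no effect and ±100 for the full control effect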)
Method in brief: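 Antagonist-mode qHTS: compound titrations added to GRE-bla HeLa cells, then dexamethasone 2 nM final; 18 h, 37 C. CCF4 FRET fluorescence normalized to dexamethasone and DMSO; IC50 from Hill fit.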

[15] = target: Peroxisome proliferator-activated receptor delta (Homo sapiens) (UniProt Q03181); assay: qHTS assay for small molecule antagonists of peroxisome proliferator-activated receptor delta signaling (AID 588535);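 as to max response: cells co-treated with a PPAR-delta agonist as stimulator during compound exposure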
Method in brief: as §1

[16] = target: Peroxisome proliferator-activated receptor gamma (Homo sapiens) (UniProt P37231); assay: qHTS assay for small molecule antagonists of peroxisome proliferator-activated receptor gamma signaling (AID 588537; active = well fitted inhibition curve with a large enough effect in the signal ratio, with a control signal flat, not every such curve was filed as active; the % refers to the signal ratio;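 also: reporter cells co-stimulated with 50 nM rosiglitazone agonist during compound treatment; % of control where 0% means no effect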)
Method in brief: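 Cell-based beta-lactamase assay; GW9662 served as the antagonist control. Stimulation used rosiglitazone, final 50 nM, 16 h, 37 C.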

[17] = target: Vitamin D3 receptor (Homo sapiens) (UniProt P11473); assay: qHTS assay for small molecule antagonists of vitamin D receptor signaling (AID 588541);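 also: receptor activated by calcitriol during compound treatment; series mostly up to about 77 µM; % is scaled to controls: 0 for no effect and ±100 for the full control effect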
Method in brief: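 Antagonist-mode beta-lactamase reporter assay: HEK293T VDR-UAS-bla cells were exposed to titrated compound alongside 1-alpha,25-dihydroxyvitamin D3 at 3 nM final for 16 h. Values were normalized to the 50 nM agonist control and DMSO basal, with IC50 and efficacy from Hill equation fits.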

[18] = qHTS assay for small molecule agonists of the antioxidant response element (ARE) signaling pathway (AID 651741; active = well fitted activation curve with a large enough effect in the signal ratio; the % refers to the signal ratio; also: potency is read from the fitted curve at half-maximal effect; as to activation: % of control where 0% means no effect)
Method in brief: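 Agonist activity is measured as ARE-driven beta-lactamase expression in a stable HepG2 reporter line, using 16 h compound treatment at 37 C and a FRET substrate fluorescence readout after 2 h.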

[19] = target: Vitamin D3 receptor (Homo sapiens) (UniProt P11473); assay: qHTS assay for small molecule agonists of vitamin D receptor signaling (AID 588543);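 also: 0% = DMSO basal and 100% = reference agonist control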
Method in brief: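 β-lactamase reporter, VDR-UAS-bla HEK293T, agonist mode. Cells plated 5 h at 37 °C, compound titration 16 h at 37 °C, CCF4 dye 2 h RT, ratio 460/530 nm. Hill fit → EC50, efficacy vs 50 nM 1α,25-(OH)2D3.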

Chain of Peroxisome proliferator-activated receptor delta (Homo sapiens) (Q03181 whole entry, looked up): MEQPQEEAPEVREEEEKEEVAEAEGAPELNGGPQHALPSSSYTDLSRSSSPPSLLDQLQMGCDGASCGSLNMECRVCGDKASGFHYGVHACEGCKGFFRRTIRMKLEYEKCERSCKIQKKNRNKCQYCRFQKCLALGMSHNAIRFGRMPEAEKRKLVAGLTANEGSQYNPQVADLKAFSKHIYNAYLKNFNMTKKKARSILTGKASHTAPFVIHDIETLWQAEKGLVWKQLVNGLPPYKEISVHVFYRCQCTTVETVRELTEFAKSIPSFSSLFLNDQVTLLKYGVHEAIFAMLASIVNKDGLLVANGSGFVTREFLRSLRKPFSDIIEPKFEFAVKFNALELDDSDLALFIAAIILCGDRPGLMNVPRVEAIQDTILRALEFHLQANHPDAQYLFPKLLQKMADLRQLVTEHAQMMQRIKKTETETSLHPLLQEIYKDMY
Chain of Glucocorticoid receptor (Homo sapiens) (P04150 whole entry, looked up): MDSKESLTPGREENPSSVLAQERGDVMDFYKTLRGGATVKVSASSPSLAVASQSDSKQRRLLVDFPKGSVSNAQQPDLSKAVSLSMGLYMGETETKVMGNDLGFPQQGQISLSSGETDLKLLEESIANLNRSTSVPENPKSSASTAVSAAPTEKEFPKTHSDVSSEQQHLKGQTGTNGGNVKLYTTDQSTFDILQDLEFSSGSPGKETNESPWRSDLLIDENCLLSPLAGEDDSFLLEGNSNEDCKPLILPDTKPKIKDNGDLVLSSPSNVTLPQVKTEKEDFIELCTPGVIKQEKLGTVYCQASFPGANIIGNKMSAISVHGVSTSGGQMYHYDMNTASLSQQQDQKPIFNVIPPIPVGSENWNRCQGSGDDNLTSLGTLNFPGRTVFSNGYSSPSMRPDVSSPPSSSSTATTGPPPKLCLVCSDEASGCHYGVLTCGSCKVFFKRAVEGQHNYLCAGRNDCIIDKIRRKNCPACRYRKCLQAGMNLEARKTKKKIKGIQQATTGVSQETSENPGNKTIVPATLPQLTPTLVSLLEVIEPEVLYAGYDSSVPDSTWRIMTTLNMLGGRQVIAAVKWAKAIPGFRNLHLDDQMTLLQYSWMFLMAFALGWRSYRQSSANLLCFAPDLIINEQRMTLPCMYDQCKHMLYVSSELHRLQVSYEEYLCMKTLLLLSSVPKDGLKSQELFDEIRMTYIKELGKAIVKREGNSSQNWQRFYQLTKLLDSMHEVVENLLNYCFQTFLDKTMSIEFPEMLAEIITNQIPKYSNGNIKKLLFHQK
Chain of Thyroid hormone receptor beta (Homo sapiens) (P10828 whole entry, looked up): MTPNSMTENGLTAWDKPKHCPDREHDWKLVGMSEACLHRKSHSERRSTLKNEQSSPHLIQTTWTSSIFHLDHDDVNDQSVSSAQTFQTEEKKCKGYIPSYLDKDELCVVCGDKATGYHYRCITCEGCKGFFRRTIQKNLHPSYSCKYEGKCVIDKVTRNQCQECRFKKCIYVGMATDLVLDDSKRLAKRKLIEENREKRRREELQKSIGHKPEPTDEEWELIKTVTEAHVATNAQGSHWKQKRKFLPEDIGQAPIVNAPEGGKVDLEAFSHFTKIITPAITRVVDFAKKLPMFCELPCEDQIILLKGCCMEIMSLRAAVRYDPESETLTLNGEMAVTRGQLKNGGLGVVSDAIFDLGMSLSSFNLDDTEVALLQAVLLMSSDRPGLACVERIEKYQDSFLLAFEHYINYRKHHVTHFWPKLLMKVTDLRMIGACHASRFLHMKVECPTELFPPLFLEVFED
Chain of Peroxisome proliferator-activated receptor gamma (Homo sapiens) (P37231 whole entry, looked up): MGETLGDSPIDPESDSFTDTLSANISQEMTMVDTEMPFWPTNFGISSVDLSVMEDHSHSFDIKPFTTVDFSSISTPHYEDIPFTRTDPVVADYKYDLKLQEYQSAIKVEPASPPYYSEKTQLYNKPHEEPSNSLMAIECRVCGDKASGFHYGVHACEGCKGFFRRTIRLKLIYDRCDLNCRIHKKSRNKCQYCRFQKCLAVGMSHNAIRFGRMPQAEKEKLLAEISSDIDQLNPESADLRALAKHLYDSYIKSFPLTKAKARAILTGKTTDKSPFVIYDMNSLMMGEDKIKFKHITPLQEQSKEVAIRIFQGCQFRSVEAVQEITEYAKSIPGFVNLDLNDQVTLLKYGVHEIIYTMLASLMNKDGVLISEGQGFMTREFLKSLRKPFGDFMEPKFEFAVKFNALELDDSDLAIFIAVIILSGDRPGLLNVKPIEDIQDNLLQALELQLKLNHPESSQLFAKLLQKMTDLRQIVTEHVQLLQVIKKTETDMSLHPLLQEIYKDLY
Chain of Vitamin D3 receptor (Homo sapiens) (P11473 whole entry, looked up): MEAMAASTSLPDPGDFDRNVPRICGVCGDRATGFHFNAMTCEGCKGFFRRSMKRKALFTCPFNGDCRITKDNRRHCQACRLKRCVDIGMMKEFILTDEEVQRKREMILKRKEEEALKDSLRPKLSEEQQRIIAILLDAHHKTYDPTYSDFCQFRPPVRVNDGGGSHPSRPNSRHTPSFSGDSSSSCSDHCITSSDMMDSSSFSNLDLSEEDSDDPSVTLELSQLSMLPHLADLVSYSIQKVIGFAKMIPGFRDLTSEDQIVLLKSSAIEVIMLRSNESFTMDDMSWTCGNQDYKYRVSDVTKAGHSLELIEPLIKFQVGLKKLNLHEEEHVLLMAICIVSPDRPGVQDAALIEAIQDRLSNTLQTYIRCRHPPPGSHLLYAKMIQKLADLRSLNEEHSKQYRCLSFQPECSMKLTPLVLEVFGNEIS
Chain of Retinoic acid receptor RXR-alpha (Homo sapiens) (P19793 whole entry, looked up): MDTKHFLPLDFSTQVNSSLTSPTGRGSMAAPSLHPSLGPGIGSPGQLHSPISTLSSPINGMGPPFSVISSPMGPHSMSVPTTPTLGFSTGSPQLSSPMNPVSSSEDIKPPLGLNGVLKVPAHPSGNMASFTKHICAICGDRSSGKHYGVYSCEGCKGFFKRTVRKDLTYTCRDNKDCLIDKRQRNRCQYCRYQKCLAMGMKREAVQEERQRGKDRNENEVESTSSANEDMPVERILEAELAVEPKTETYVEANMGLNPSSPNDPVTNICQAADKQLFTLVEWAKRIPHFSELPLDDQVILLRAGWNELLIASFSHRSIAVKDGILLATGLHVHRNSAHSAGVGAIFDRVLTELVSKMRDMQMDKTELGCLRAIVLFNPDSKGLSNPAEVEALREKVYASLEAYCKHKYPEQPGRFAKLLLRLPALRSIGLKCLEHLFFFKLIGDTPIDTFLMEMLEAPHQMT
Chain of Voltage-gated inwardly rectifying potassium channel KCNH2 (Homo sapiens) (Q12809 whole entry, looked up): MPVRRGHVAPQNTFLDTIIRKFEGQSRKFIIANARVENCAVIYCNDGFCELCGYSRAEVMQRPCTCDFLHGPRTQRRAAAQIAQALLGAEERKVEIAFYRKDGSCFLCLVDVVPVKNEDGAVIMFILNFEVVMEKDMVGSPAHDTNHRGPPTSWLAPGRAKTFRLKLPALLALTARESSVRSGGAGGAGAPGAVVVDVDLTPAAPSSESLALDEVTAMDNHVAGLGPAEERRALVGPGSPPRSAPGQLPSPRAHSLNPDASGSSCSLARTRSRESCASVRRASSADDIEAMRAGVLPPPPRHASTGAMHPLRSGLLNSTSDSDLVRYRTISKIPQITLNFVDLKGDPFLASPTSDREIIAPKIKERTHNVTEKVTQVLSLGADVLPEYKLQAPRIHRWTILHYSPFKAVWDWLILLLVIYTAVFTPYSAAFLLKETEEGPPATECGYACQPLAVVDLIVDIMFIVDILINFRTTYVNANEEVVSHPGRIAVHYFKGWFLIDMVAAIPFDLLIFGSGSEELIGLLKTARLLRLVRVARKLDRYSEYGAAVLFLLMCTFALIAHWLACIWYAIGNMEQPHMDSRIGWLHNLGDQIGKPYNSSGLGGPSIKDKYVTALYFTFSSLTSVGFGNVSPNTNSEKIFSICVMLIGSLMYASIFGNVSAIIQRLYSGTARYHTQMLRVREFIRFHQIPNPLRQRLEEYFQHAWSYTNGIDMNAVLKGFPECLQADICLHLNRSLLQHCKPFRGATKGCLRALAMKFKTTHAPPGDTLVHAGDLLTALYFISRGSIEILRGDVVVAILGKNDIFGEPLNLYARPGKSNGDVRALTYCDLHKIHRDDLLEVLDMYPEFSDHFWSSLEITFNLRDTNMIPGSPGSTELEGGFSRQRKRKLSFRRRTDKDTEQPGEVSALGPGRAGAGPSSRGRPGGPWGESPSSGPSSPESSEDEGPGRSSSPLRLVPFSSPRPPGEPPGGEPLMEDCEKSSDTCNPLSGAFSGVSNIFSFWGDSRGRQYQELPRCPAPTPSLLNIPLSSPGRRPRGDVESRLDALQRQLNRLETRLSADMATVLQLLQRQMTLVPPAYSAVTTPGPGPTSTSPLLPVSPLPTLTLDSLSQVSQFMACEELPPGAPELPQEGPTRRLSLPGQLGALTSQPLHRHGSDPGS

CCN(CC)c1cccc(O)c1
-9.19%: max response [4]
12.9%: max response [2]
6.69%: max response [7]
inactive: activation [1] -1.18% | outcome [3] | outcome [5] | outcome [6] | max response [8] 9.83% | activity change % (negative = inhibition) [9] 4.53% | Potency [10] | activation [11] -0.279% | activation [12] 0.251% | Potency [13]

c1ccsc1
inactive: outcome [14] | Potency [15] | outcome [3] | outcome [16] | outcome [17] | outcome [5] | outcome [6] | max response [8] -6.87% | activity change % (negative = inhibition) [9] -13.7% | Potency [10] | Potency [18] | activation [11] 1.47% | activation [12] 0.633%
-0.2%: max response [7]
-2.14%: max response [2]
-5.29%: max response [4]

Cc1cccc2sc(N)nc12
24.8%: max response [2]
-5.71%: max response [7]
inactive: outcome [14] | Potency [15] | outcome [3] | outcome [16] | outcome [17] | outcome [5] | max response [8] 1.45% | Potency [10] | activation [11] 2.1% | activation [12] 0.512%
-1.76%: max response [4]
active: Potency [18] 15 µM

Cc1cc(C(=O)O)ccc1[N+](=O)[O-]
-3.81%: max response [7]
-3.52%: max response [4]
inactive: outcome [14] | Potency [15] | outcome [3] | outcome [19] | outcome [5] | outcome [6] | max response [8] 36.9% | activity change % (negative = inhibition) [9] 7.48% | Potency [10] | Potency [18] | activation [11] -0.415% | Potency [13]
13.2%: max response [2]

CC(C)Nc1ccccc1
inactive: activation [1] -8.21% | Potency [15] | outcome [3] | outcome [19] | outcome [5] | outcome [6] | max response [8] 3.31% | activity change % (negative = inhibition) [9] -21.8% | Potency [10] | Potency [18] | activation [11] -0.311% | activation [12] 0.185% | Potency [13]
-12.9%: max response [7]
31.6%: max response [2]
-11%: max response [4]

O=[N+]([O-])c1c(Cl)cc(Cl)cc1Cl
-2.99%: max response [7]
inactive: outcome [14] | Potency [15] | outcome [3] | outcome [16] | outcome [17] | outcome [5] | outcome [6] | max response [8] 8.69% | activity change % (negative = inhibition) [9] 3.07% | Potency [10] | activation [11] 1.35% | activation [12] -0.147% | Potency [13]
0.0891%: max response [2]
-6.72%: max response [4]

CC=C(Cl)Cl
-16.9%: max response [4]
-7.38%: max response [7]
inactive: outcome [14] | Potency [15] | outcome [3] | outcome [16] | outcome [17] | outcome [19] | outcome [5] | outcome [6] | max response [8] -5.31% | activity change % (negative = inhibition) [9] -14.6% | Potency [10] | activation [11] -2.14% | activation [12] -0.14% | Potency [13]
24.9%: max response [2]

Cc1ccc(Cl)cc1
inactive: activation [1] -1.4% | Potency [15] | outcome [3] | outcome [17] | outcome [19] | outcome [5] | max response [8] 8.67% | Potency [10] | Potency [18] | activation [11] -2.72%
-3.57%: max response [7]
0.942%: max response [4]
-18%: max response [2]

CC(C)(C)c1ccc(OCC2CO2)cc1 (stereo not drawn)
inactive: outcome [14] | Potency [15] | outcome [17] | outcome [19] | outcome [5] | outcome [6] | max response [8] 11.5% | activity change % (negative = inhibition) [9] 5.82% | Potency [13]
-2.99%: max response [7]
18.6%: max response [2]
-13.4%: max response [4]

CCCOCC(C)O (stereo not drawn)
inactive: Potency [15] | outcome [3] | outcome [16] | outcome [17] | outcome [5] | max response [8] 0.524% | activity change % (negative = inhibition) [9] 0.569% | Potency [10]
-0.284%: max response [2]
-6.13%: max response [7]
-2.42%: max response [4]

NC(=O)c1cccc([N+](=O)[O-])c1
2.13%: max response [4]
inactive: outcome [14] | outcome [3] | outcome [16] | outcome [5] | outcome [6] | max response [8] -6.67% | activity change % (negative = inhibition) [9] 12.3% | Potency [10] | activation [11] 8.78% | Potency [13]
-10.9%: max response [7]
-10.1%: max response [2]

O=[N+]([O-])c1cccc(Cl)c1
-8.32%: max response [4]
4.21%: max response [2]
inactive: Potency [15] | outcome [3] | outcome [16] | outcome [17] | outcome [19] | outcome [5] | outcome [6] | max response [8] 7.77% | activity change % (negative = inhibition) [9] -12.9% | Potency [10] | Potency [18] | activation [11] -3.73% | activation [12] 0.464% | Potency [13]
-3.93%: max response [7]

CC/C=C/C#N
-6.67%: max response [4]
12.5%: max response [2]
-0.89%: max response [7]
inactive: outcome [14] | outcome [3] | outcome [16] | outcome [17] | outcome [5] | max response [8] 10.5% | activity change % (negative = inhibition) [9] 3.84% | Potency [10] | Potency [18] | activation [11] -0.654% | activation [12] -2.54% | Potency [13]
